Source: PubChem BioAssay AID1117283 (Broad Institute, 2014)
Results with a measured potency or affinity are listed apart. Activity calls are given as the source filed them.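 How the source made its calls: active means fluorescent signal decreased by at least 40%; inconclusive means no clear call, values can overlap the other calls; inactive means the rest, including activity opposite to the expected direction.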

Test: fibronectin fibrillogenesis inhibitors in fibroblasts, dose response, AH1F cells, Alexa488-fibronectin fluorescence, cherry-pick, set 2 (AID 1117283);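 further: AH1F fibroblasts given Alexa488-labelled fibronectin at 24 nM final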

## C=C1C(=O)O[C@@H]2C[C@@H](C)[C@@H]3C=CC(=O)[C@@]3(C)[C@@H](O)[C@H]12
  outcome: inactive
